Here are results for 63 compounds from PubChem BioAssay AID485317 (Broad Institute, 2010).

Each structure is given as a SMILES string. Screen size: about 290,000 compounds; about 11,000 (3.8%) were called active. The sample as a whole holds a higher share of actives than the screen did. A number with no mark means an inactive call.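 How the source made its calls: active means mean replicate inhibition above about 79%, with every replicate also reaching it (limit read from the data); inconclusive means only one of the two criteria met; inactive means mean below limit and not every replicate reaching it.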

Chain of FAD-linked sulfhydryl oxidase ALR (Homo sapiens) (P55789 whole entry, looked up): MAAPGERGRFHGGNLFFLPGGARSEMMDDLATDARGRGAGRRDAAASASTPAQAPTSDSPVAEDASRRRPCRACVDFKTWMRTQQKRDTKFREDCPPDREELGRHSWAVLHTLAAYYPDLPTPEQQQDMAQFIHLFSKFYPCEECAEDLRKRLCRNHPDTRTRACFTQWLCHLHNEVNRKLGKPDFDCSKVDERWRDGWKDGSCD

This experiment has as its target FAD-linked sulfhydryl oxidase ALR (Homo sapiens) (UniProt P55789). The experiment is described as follows: ALR-catalysed DTT oxidation blockers – biochemical, H2O2 detection, HRP-luminol luminescence, single point, primary screen (AID 485317). The conditions noted are these: purified ALR, active compounds read high, concentration not given here.
Turning to `O=C1C=C(c2cccc(Cl)c2O)C[C@@H](c2ccc(F)cc2)C1`, the inhibition is 19.8%.
For `O=C(COC(=O)C1CCCO1)Nc1nc(-c2ccc(F)cc2)cs1` (stereo not drawn), the inhibition was -4.39%.
For `COc1ccc(C(=O)NCC2CCCN2S(=O)(=O)c2cccs2)cc1OC` (stereo not drawn), the inhibition is -12.1%.
`CC(=O)Nc1ccc(C(=O)Nc2cccc(S(=O)(=O)NC3=NCCC3)c2)cc1`: the inhibition is -4.84%.
For `C(=N/Nc1cc(N2CCOCC2)nc(N2CCOCC2)n1)/c1ccccc1`, the inhibition was 34.6%.
With `Cc1cc(C)c(S(=O)(=O)N2CCCC2CNC(=O)c2ccc3c(c2)OCO3)c(C)c1` (stereo not drawn) the figure was 0.666%; with `O=C(NNC(=O)C1CCC1)c1ccccc1`, -8.4%.
Regarding `CC(C)(C)c1ccc(Oc2ccc(N)cc2)cc1`, the inhibition was 98.6% (active).
In the case of `CCn1c(SCC(=O)Nc2nccs2)nnc1-c1ccncc1`, the inhibition was -12.3%.
With `CN1C(=O)/C(=C\c2ccc(-c3ccccc3)o2)SC1=S` the figure was -6.32%; with `Cc1ccnc(SCC(=O)Nc2cccc(S(=O)(=O)N3CCOCC3)c2)n1`, -3.28%; with `Cc1oc2c(C)c3oc(=O)c(CC(=O)N[C@@H](CC(C)C)C(=O)N[C@@H](Cc4ccccc4)C(=O)O)c(C)c3cc2c1C`, 40.1%.
`Cc1cc(OCC(=O)N(C)c2c(N)n(Cc3ccccc3)c(=O)[nH]c2=O)c(C(C)C)cc1Cl`: the inhibition was -4.09%.
In the case of `CCC(CC)NC(=O)/C=C/c1cccc([N+](=O)[O-])c1`, the inhibition was -3%.
With `CCCc1cc(=O)[nH]c(SCC(=O)Nc2ccc(C(=O)Nc3ccccc3OC)cc2)n1` the figure was -0.142%; with `COCCNc1nnc(SCC(=O)NNC(=O)c2ccco2)s1`, -2.35%.
With `O=C1CSC(c2cccc(F)c2)N1c1ccccc1F` (stereo not drawn) the figure was 91.3% (active).
On to `Cc1ccc(NC(=O)NC2CCCCC2)cc1S(=O)(=O)N1CCOCC1`, for which the inhibition was 74.4%.
Turning to `C=CC[C@@H](CC(=O)NCCO)C(=O)N[C@H](C)COC(=O)[C@@H](CC=C)CC(=O)OC(C)(C)C`, the inhibition is 4.16%.
Consider `O=C(O)/C=C/C(=O)Nc1ccc(F)cc1F`, for which the inhibition is 5.9%.
Regarding `CCOC(=O)c1cc(-c2ccccc2C)n(Cc2cc(C)no2)n1`, the inhibition was 0.367%.
Regarding `COc1ccc(/C=C2/SC(=O)N(CCCCCC(=O)Nc3ccccc3C(=O)O)C2=S)cc1`, the inhibition is 98.9% (active).
Take `Cc1ccc2nc(NC(=O)CSc3nc(=O)n(CCCN(C)C)c4c3CCC4)sc2c1`: the inhibition was 97.3% (active).
With `O=C(NN1CCOCC1)c1cccc(F)c1` the figure was -5.96%.
With `CCCc1nnc(NC(=O)CN2C(=O)c3ccccc3S2(=O)=O)s1` the figure was 1.19%; with `COc1cc(OC)cc(-c2cc3ccc(F)cc3cn2)c1`, 0.168%.
Consider `Cc1ccc(CSCC(=O)N(C)CC(=O)Nc2ccc(C)cc2)cc1`, for which the inhibition was -0.0315%.
With `O=C(c1cc(-c2ccc(Cl)cc2)on1)N1CCN(c2ccccc2)CC1` the figure was 4.35%; with `Cc1cccc(NC(=O)CSc2nc3c(c(=O)[nH]2)CCCC3)c1C`, -5.33%; with `Cc1cc(NC(=O)C(C)N2C(=O)c3ccccc3S2(=O)=O)no1` (stereo not drawn), 3.27%.
Regarding `CCn1c(SC(C)C(=O)Nc2ccc(N3CCOCC3)cc2)nnc1-c1ccco1` (stereo not drawn), the inhibition was 46.7%.
For `CCOC(=O)COc1cc(O)c2c(=O)cc(-c3ccccc3)oc2c1`, the inhibition was -2.55%.
With `COc1cc(/C=C2\CCCc3c2nc2ccccc2c3C(=O)O)cc(Cl)c1O` the figure was 98.2% (active); with `Cc1ccc(C(=O)N/C(=C/c2cccs2)C(=O)N2CCCCC2)cc1`, 88.2% (active).
With `Cc1ccc(CNC(=O)CC(NC(=O)c2ccccc2)c2ccccc2)cc1` (stereo not drawn) the figure was 1.43%.
`Cc1nc2c(-c3ccc(F)cc3)c(C)nn2c(C)c1CCC(=O)N1CCN(c2ccccn2)CC1`: the inhibition is -13.5%.
Consider `O=C(COC(=O)CCOc1ccccc1)Nc1cc(S(=O)(=O)N2CCCCC2)ccc1Cl`, for which the inhibition is 4.02%.
With `COc1ccc(S(=O)(=O)Nc2ccc3cn[nH]c3c2)cc1[N+](=O)[O-]` the figure was -7.76%.
Consider `CCOC(=O)c1cc(NC(=O)c2cccnc2)ccn1`, for which the inhibition is -12.6%.
As to `COc1c(O)cc2oc(-c3ccc(O)c(O)c3)cc(=O)c2c1O`, the inhibition is 99% (active).
As for `COc1ccc(-c2cc(C(F)(F)F)nc(SCCC(=O)NCc3ccco3)n2)cc1`, the inhibition is 96.7% (active).
In the case of `CN(C)c1ccc(-n2cccc2/C=C2/SC(=Nc3ccc(F)cc3)NC2=O)cc1`, the inhibition is -13.8%.
On to `CCOc1ccc(NC(=O)CN(C)C(=O)COc2cccc(CC)c2)cc1OCC`, for which the inhibition was -14.9%.
Turning to `Cc1cc(N2CCN(c3ccccc3)CC2)nc(N2CCOCC2)n1`, the inhibition was 98.9% (active).
With `CC(Sc1nn(-c2ccc(Cl)cc2)c(=S)s1)C(=O)NCC1CCCO1` (stereo not drawn) the figure was -12.1%; with `O=C(Nc1ccccc1Cl)Nn1cnnc1`, -11.5%.
In the case of `Oc1ccc(/C=N/N(Cc2ccccc2)c2ccccc2)cc1`, the inhibition is 99.2% (active).
For the compound `Cc1ccccc1C(=O)Nc1ccc(N2CCCCCC2)cc1`, the inhibition was 68.7%.
Consider `Cn1nc(-c2ccc(Cl)cc2)c2cc(C(=O)NCc3ccco3)sc21`, for which the inhibition was 86.8% (active).
Take `COc1cc(Cl)c(C)cc1NC(=O)CSc1nnc(-c2ccco2)n1CC(C)C`: the inhibition is 2.64%.
Consider `O=C(CC(=O)N/N=C\c1ccc(F)cc1)NCCc1ccccc1`, for which the inhibition was 38.6%.
With `O=c1[nH]c(SCc2cccc(F)c2)nc2ccccc12` the figure was -17.9%; with `Cc1ccc(Nc2c(F)c(F)c(F)c(F)c2C(=O)O)c(C)c1`, 98.2% (active).
In the case of `Cc1ccc(NC(=O)CN2CCC3(O)CCCCC3C2c2ccc3c(c2)OCO3)c(C)c1` (stereo not drawn), the inhibition is 6.21%.
Take `COc1ccc(Cn2c(=S)[nH]c3cc(C(=O)N4CCCCC4)ccc3c2=O)cc1`: the inhibition was 9.27%.
With `CCOc1ccc(-n2c(SCC(=O)Nc3ccc(OC)cc3)nc3sc4c(c3c2=O)CCN(C)C4)cc1`, the inhibition is 98.6% (active).
On to `O=C(COC(=O)c1cc(S(=O)(=O)N2CCOCC2)ccc1Cl)NCCc1ccccc1`, for which the inhibition is -0.788%.
For the compound `COC(=O)CNS(=O)(=O)c1ccc(OC)cc1`, the inhibition was -8.89%.
With `CC1(C)CC(=O)C=C(c2ccc(Cl)c(C(F)(F)F)c2)C1` the figure was 3.75%.
As for `Cc1ccc(N=C2SCCCN2C(=O)c2cccc(N3C(=O)CCC3=O)c2)cc1Cl`, the inhibition is -9.4%.
`CCOC(=O)CSc1nc2ccc(C)cc2[nH]1`: the inhibition is -3.78%.
Consider `COc1ccc(NC(=O)CN(C)C(=O)c2ccc(NC3CC3)c([N+](=O)[O-])c2)cc1`, for which the inhibition was 9.73%.
With `NS(=O)(=O)c1ccc(CCNC(=O)CN2C(=O)c3ccccc3S2(=O)=O)cc1` the figure was 20.2%.
